These results are taken from PubChem BioAssay AID585 (National Center for Advancing Translational Sciences (NCATS), 2007).

About 1,300 (1.8%) of roughly 71,000 compounds were called active. Where a call stands in place of a potency, no number is given. Calls follow the shape of the full dose curve. The full list was thinned out, with actives kept by preference.
Potency is read from the fitted curve at half-maximal effect.

In this assay the target is Beta-lactamase (Escherichia coli (strain K12)) (UniProt P00811). The assay is described as follows: Promiscuous and Specific Inhibitors of AmpC Beta-Lactamase (assay without detergent). Conditions: AmpC nitrocefin hydrolysis, absorbance 480 nm, no detergent; series mostly up to 28.7 µM. A digest of the protocol: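 AmpC in 20 mM phosphate buffer pH 7.0 was preincubated 15 min at room temperature with compounds. Nitrocefin (800 uM stock) was then added and hydrolysis followed at 480 nm every 20 s for 4 min.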
Sequence of Beta-lactamase (Escherichia coli (strain K12)) (P00811 whole entry, looked up): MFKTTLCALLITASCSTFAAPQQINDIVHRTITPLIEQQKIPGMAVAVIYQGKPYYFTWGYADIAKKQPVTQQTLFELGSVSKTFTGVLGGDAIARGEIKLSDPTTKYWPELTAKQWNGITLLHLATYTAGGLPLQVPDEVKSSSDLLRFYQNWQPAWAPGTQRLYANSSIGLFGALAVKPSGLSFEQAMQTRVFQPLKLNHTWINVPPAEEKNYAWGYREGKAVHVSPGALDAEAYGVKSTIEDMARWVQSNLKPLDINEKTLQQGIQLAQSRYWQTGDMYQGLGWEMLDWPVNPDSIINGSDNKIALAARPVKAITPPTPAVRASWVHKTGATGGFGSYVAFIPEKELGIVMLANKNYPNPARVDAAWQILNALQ
`CC1(C)C(=O)Nc2ccccc2N1C(=O)COC(=O)Cn1cnc2ccccc2c1=O`: the Potency result was “inactive”. As for `C[N+]1(C)C2CC(OC(=O)C(CO)c3ccccc3)CC1[C@@H]1O[C@H]21` (some centres undefined), the entry is “inactive”; as for `Cn1c(C(=O)NCCc2ccsc2)cc2c(=O)n(C)c3ccccc3c21`, “inactive”; as for `COc1ccc(C(=O)Nc2nncs2)c(OC)c1`, 3.98 µM [single pt active] (active). Turning to `N#CCCN1CCN(S(=O)(=O)c2ccc(S(=O)(=O)NC3CCCCC3)cc2)CC1`, the Potency entry was “inactive”. `COc1cc2c(cc1OC)C(c1ccncc1)CC(=O)N2` (centres undefined): the Potency result was “inactive”.

With `CCn1nnc(NC(=O)c2c(OC)cccc2OC)n1`, the Potency entry was “inactive”.

Take `O=C(CCn1c(=O)[nH]c2ccccc2c1=O)NCCCN1CCN(c2cccc(Cl)c2)CC1`: the Potency result was “inactive”. In the case of `CCOC(=O)Cn1c(N)c(C(=O)OC)sc1=S`, the Potency result is “inactive”. Regarding `O=C(COC(=O)c1ccccc1C(=O)c1ccccc1)c1ccco1`, the Potency result is “inactive”.

Turning to `CNC(=O)CN1C(=O)c2ccccc2S1(=O)=O`, the Potency is 3.98 µM [single pt active] (active). With `CCN1CCCC1CNC(=O)c1cc2c(=O)n(C)c3ccccc3c2n1C` (centres undefined), the Potency is 3.98 µM [single pt active] (active).

For `CCOC(=O)N1CCN(C(=O)c2cc3c(-c4ccc(Cl)cc4)nn(C)c3s2)CC1`, the Potency was 2.51 µM [single pt active] (active). With `O=S(=O)(Nc1ccccn1)c1ccc(Oc2ccccc2)cc1`, the Potency result was “inactive”.

`C=CCNC(=O)C1CC=CCC1C(=O)O` (centres undefined): the Potency result is “inactive”. The same measure for `CC(C)(Cc1c[nH]c2ccc(Cl)cc12)NCCOc1ccccc1OCC1CC1`: 20 µM [single pt active] (active); for `CCOc1ccccc1NC(=O)C1CCN(S(=O)(=O)c2c(C)nn(C)c2C)CC1`: “inactive”. As for `CC(C)[C@H](CO)Nc1nc(Nc2cc(N)cc(Cl)c2)c2ncn(C(C)C)c2n1`, the entry is “inactive”; as for `COc1ccc(CC(=O)Nc2ccc(-c3nnc(-c4ccccc4)o3)cc2)cc1`, “inactive”. As to `CC(=O)Nc1ccn(Cc2c(F)cccc2Cl)n1`, the Potency result is “inactive”. In the case of `Cn1cccc1C(=O)NC(=O)COC(=O)Cc1coc2ccc3ccccc3c12`, the Potency is 12.6 µM (active). Take `COc1cccc(-c2nn(C)c3sc(C(=O)N4CCN(c5ccccc5)CC4)cc23)c1`: the Potency entry was “inactive”. With `O=C(CCN1C(=O)C2C3C=CC(C3)C2C1=O)Nc1ccccc1F` (centres undefined), the Potency result was “inactive”. Regarding `C=CCOC(=O)COCCC(C)C`, the Potency result was “inactive”.

With `O=C(Nc1nncs1)c1ccccc1NS(=O)(=O)c1cccs1`, the Potency entry is “inactive”. As for `CNC(=O)NCCN1CCCC1=O`, the entry is “inactive”; as for `COc1cccc(-c2nnc(NC(=O)c3ccc(S(=O)(=O)N(CC(C)C)CC(C)C)cc3)o2)c1`, 7.94 µM (active). Take `Nc1c(C(=O)NCc2ccccc2)nnn1Cc1cccc(Cl)c1`: the Potency entry was “inactive”.

In the case of `O=C(CN1C(=O)C2C3C=CC(C3)C2C1=O)NCCc1ccccc1Cl` (centres undefined), the Potency result is “inactive”.
